Experiment [1] can be described thus: qHTS assay for small molecule agonists of the p53 signaling pathway (AID 651631; calls by dose curve; note: nearly all actives have a fitted effect of over 15% in size). In short, it runs like this:
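We treat p53RE-bla HCT-116 cells with compounds for 16 h at 37 °C, add LiveBLAzer B/G FRET substrate for 2 h at room temperature, and measure fluorescence intensity.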
For orientation: qHTS replaces the single test concentration by a dilution series.

Experiment [2] is described as follows: qHTS assay for small molecules that induce genotoxicity in human embryonic kidney cells expressing luciferase-tagged ATAD5 (AID 651632). Note: nearly all actives have a fitted effect of over 15% in size. In short, it runs like this: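 Luminescence read-out: after 16 hr compound exposure at 37C, ATAD5-luciferase HEK293T cells received Amplite, 30 min RT, then CCD imaging. A rise in signal marks genotoxic stress.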
Experiment [3] can be described thus: qHTS assay for small molecule agonists of the p53 signaling pathway - cell viability (AID 651633; calls by dose curve;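 note: p53RE-bla HCT reporter cells with a stable beta-lactamase p53 reporter; series mostly up to about 83 µM; nearly all actives have a fitted effect of over 30% in size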). In short, it runs like this: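 p53RE-bla cells, seeded at 4,000 per well and rested 5 h at 37 C/5% CO2, received compounds in DMSO for 16 h at 37 C. CellTiter-Glo was then added, and luminescence was read after 30 min at room temperature to gauge cytotoxicity.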

Experiment [4] is described as follows: qHTS assay for small molecules that induce genotoxicity in human embryonic kidney cells expressing luciferase-tagged ATAD5 - cell viability (AID 651634; calls by dose curve; note: nearly all actives have a fitted effect of over 25% in size). In short, it runs like this: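 HEK293T ATAD5-luc cells, 2,000/well; compound 15.5 hr, 37C/5% CO2; CellTiter-Fluor 30 min, 37C; fluorescence read.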
A short description of experiment [5]: qHTS assay for small molecule disruptors of the mitochondrial membrane potential - cell viability (AID 720634; calls by dose curve;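 note: human HepG2 liver cancer cells; series mostly up to about 83 µM; nearly all actives have a fitted effect of over 20% in size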). In short, it runs like this:
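Luminescence from CellTiter-Glo (ATP content) gave viability in HepG2 cells, read in the same wells as the MMP dye assay after 1 hr compound exposure at 37 C.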

Experiment [6] can be described thus: qHTS assay for small molecule disruptors of the mitochondrial membrane potential (AID 720635). Note: potency is the fitted concentration of half-maximal effect. In short, it runs like this: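 HepG2 cells (2,000/well) attached overnight at 37C, then took compound for 1 hr at 37C, 5% CO2. Mito-MPS dye was added for 30 min; fluorescence was read at 490/535 nm (monomers) and 540/590 nm (aggregates).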
Experiment [7] in a line: qHTS assay to test for compound auto fluorescence at 590 nm (red) in HepG2 cells (AID 720674). In short, it runs like this:
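Rose Bengal sodium served as the red fluorophore standard. HepG2 monolayers (overnight attachment, MEM with 10% FBS) were exposed to test compounds for 1 hr at 37 C and read at Ex 540/Em 590 nm.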

A short description of experiment [8]: qHTS assay to test for compound auto fluorescence at 535 nm (green) in HepG2 cells (AID 720675).
The nature of experiment [9]: qHTS assay to test for compound auto fluorescence at 460 nm (blue) in HEK293 cells (AID 720678). In short, it runs like this:
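Blue-channel (Ex/Em 405/460 nm) intensity measured in HEK293 cultures after overnight compound exposure at 37C; signal expressed relative to triamterene. Cells plated 2,000 per well in 10% dialyzed FBS medium and allowed 4-5 hr to attach.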

A short description of experiment [10]: qHTS assay to test for compound auto fluorescence at 590 nm (red) in HEK293 cells (AID 720679). In short, it runs like this:
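Red-channel autofluorescence (Ex/Em 540/590 nm; Rose Bengal sodium reference) was measured after overnight 37C, 5% CO2 exposure of attached HEK293 cells, 2,000 per well in medium with 10% dialyzed FBS.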

Each structure is given as a SMILES string. Several values for one entry are separate records, joined by “and”; a condition that tells them apart may be missing. Identical values can stand only once. Records with an inconclusive call do not appear. The source holds several records for some structures; these can differ, active in one and inactive in another. Activity calls are given as the source filed them. Unless noted, calls come from the whole dose curve; as a rule, active = well fitted curve in the direction sought with a large enough effect in the repeat runs; inconclusive = weak or mixed curves; inactive = no such curve, though single readings can be large; an effect the other way counts as inactive or inconclusive.

In PubChem BioAssay (Tox21) one finds outcome and Potency data, which are given here for 24 molecules.

As for `CCCN(CCC)N=O`, the outcome in experiment [1], in experiment [2], in experiment [3], in experiment [4], in experiment [7] and in [8] was inactive. The call in experiment [9] and in experiment [10] was inactive. Moreover, the Potency entry in experiment [5] and in [6] was “inactive” in each case.
On to `Nc1ccc(Cc2ccc(N)cc2)cc1`, for which the outcome in [1], in experiment [2], in [3], in experiment [4], in experiment [7] and in [8] was inactive. Also, the molecule was called inactive in [9] and in experiment [10]. Also, the Potency entry in [5] and in experiment [6] was “inactive” each time.
On to `CCOC(=O)c1ccccc1C(=O)OCC`, for which the molecule was called inactive in [1], in experiment [2], in experiment [3], in experiment [4], in [7] and in experiment [9]. Besides, the outcome in experiment [10] was inactive. For the same molecule, the Potency entry in experiment [5] and in [6] was “inactive” throughout.
On to `c1ccc2c(c1)Oc1ccccc1O2`, for which the molecule was classed as inactive in [1], in experiment [2], in experiment [3], in experiment [4], in [7] and in experiment [9]. Moreover, in experiment [10], the outcome was inactive. The Potency result in [5] and in [6] was “inactive” throughout.
Turning to `Nc1c(Cl)c(Cl)nc(C(=O)O)c1Cl`, the molecule was called inactive in [1], in experiment [2], in experiment [3], in experiment [4], in experiment [7] and in experiment [9]. The molecule was classed as inactive in [10]. Further, the Potency result in [5] is “inactive”. In addition, in experiment [6], the Potency entry was “inactive and 56.1 µM (active)”.
For `O=c1[nH]c2ccccc2c(=O)o1`, the molecule was called inactive in [1], in [2], in experiment [3], in [4], in [7] and in experiment [8]. For the same molecule, the molecule was called inactive in experiment [9] and in experiment [10]. For the same molecule, the Potency result in [5] and in experiment [6] was “inactive” each time.
As for `CC(Br)C(=O)O` (configuration not stated), the result in [1], in [2], in [3], in experiment [4], in [7] and in experiment [8] was inactive. Also, the outcome in [9] and in experiment [10] was inactive. In addition, the Potency result in experiment [5] and in experiment [6] was “inactive” throughout.
Turning to `CCNc1nc(NC(C)(C)C)nc(SC)n1`, the molecule was called inactive in [1], in experiment [2], in experiment [3], in [4], in [7] and in experiment [8]. Besides, the molecule was called inactive in experiment [9] and in [10]. The Potency entry in experiment [5] was “inactive”. Also, in experiment [6], the Potency was 27.3 µM (active).
For `O=NN1CCCCCCC1`, the call in [1], in [2], in experiment [3], in [4], in experiment [7] and in [9] was inactive. In addition, the molecule was classed as inactive in experiment [10]. Further, the Potency entry in experiment [5] and in experiment [6] was “inactive” in each case.
Turning to `CC(C)C1(C)N=C(c2nc3ccccc3cc2C(=O)O)NC1=O` (configuration not stated), the molecule was called inactive in experiment [1], in experiment [2], in experiment [3], in experiment [4], in [7] and in [8]. For the same molecule, the outcome in experiment [9] and in experiment [10] was inactive. Besides, the Potency result in experiment [5] and in experiment [6] was “inactive” each time.
For `c1ccc2c(c1)oc1ccccc12`, the molecule was classed as inactive in experiment [1], in experiment [2], in [3], in experiment [4], in [7] and in [9]. The outcome in experiment [10] was inactive. Further, the Potency result in experiment [5] and in [6] was “inactive” in each case.
In the case of `CN(C)CCO`, the molecule was classed as inactive in experiment [1], in experiment [2], in experiment [3], in experiment [4], in [7] and in experiment [8]. In addition, the molecule was called inactive in experiment [9] and in [10]. The Potency result in [5] and in [6] was “inactive” throughout.
Take `Nc1ccc(Oc2ccc(N)cc2)cc1`: the molecule was called inactive in [1], in [2], in experiment [3], in [4], in experiment [7] and in experiment [9]. Moreover, the molecule was called inactive in experiment [10]. In addition, the Potency entry in experiment [5] and in [6] was “inactive” each time.
Consider `CC(C)(C)OOC(=O)c1ccccc1`, for which the call in experiment [1], in experiment [2], in [3], in [4], in experiment [7] and in [8] was inactive. Also, the molecule was classed as inactive in experiment [9] and in [10]. Also, the Potency result in [5] and in experiment [6] was “inactive” in each case.
Turning to `O=c1[nH]c(=O)[nH]c(=O)[nH]1`, the molecule was called inactive in experiment [1], in [2], in experiment [3], in experiment [4], in experiment [7] and in [8]. The call in experiment [9] and in experiment [10] was inactive. For the same molecule, the Potency result in experiment [5] and in experiment [6] was “inactive” throughout.
Regarding `COC(=O)NC(=S)Nc1ccccc1NC(=S)NC(=O)OC`, the molecule was called inactive in experiment [1], in experiment [2], in experiment [3], in [4], in experiment [7] and in experiment [8]. The molecule was called inactive in [9] and in experiment [10]. In addition, the Potency entry in [5] and in experiment [6] was “inactive” each time.
As to `Nc1ccccc1C(=O)O`, the call in [1], in experiment [2], in experiment [3], in [4], in experiment [7] and in [9] was inactive. Further, the result in experiment [10] was inactive. Moreover, the Potency entry in [5] and in [6] was “inactive” in each case.
As for `NCC(O)c1ccc(O)cc1` (configuration not stated), the call in experiment [1], in experiment [2], in experiment [3], in experiment [4], in experiment [7] and in experiment [8] was inactive. For the same molecule, the call in [9] and in [10] was inactive. Besides, the Potency result in experiment [5] and in experiment [6] was “inactive” throughout.
Regarding `CC(C)(Cl)Cl`, the molecule was classed as inactive in [1], in experiment [2], in experiment [3], in experiment [4], in experiment [7] and in [8]. For the same molecule, the molecule was called inactive in experiment [9] and in [10]. Further, the Potency result in [5] and in experiment [6] was “inactive” each time.
For the molecule `Cc1cc(Cl)ccc1O`, the call in [1], in [2], in experiment [3], in experiment [4], in experiment [7] and in experiment [8] was inactive. The call in experiment [9] and in experiment [10] was inactive. The Potency entry in experiment [5] is “inactive”. Further, the Potency in [6] is 42 µM (active) and 54.5 µM (active).
`CCCCCCCCCCCC#N`: the molecule was called inactive in experiment [1], in experiment [2], in [3], in [4], in [7] and in experiment [8]. The outcome in experiment [9] and in experiment [10] was inactive. Further, the Potency result in [5] and in [6] was “inactive” each time.
`CC1OC(C)OC(C)O1` (configuration not stated): the result in experiment [1], in experiment [2], in experiment [3], in experiment [4], in experiment [7] and in experiment [9] was inactive. For the same molecule, the result in experiment [10] was inactive. The Potency entry in experiment [5] and in experiment [6] was “inactive” each time.
On to `C#CC(C)(C)NC(=O)c1cc(Cl)cc(Cl)c1`, for which the molecule was classed as inactive in experiment [1], in experiment [2], in [3], in experiment [4], in experiment [7] and in experiment [8]. The result in [9] and in experiment [10] was inactive. Moreover, the Potency entry in [5] and in [6] was “inactive” throughout.
Regarding `O=[N+]([O-])c1ccc(Oc2ccc(Cl)cc2Cl)cc1`, the result in experiment [1], in [2], in experiment [3], in experiment [4], in experiment [7] and in [8] was inactive. Also, the result in [9] and in experiment [10] was inactive. Also, the Potency result in experiment [5] was “inactive”. In addition, the Potency in experiment [6] was 54.8 µM (active) and 30.6 µM (active).
